Reference: PubChem BioAssay (NCI)
This is part of a sample that, as a whole, favours compounds with a hit. Of some 79,000 tested, about 15% had one in any assay. Cut-off read from the data, not from the text of the source: active = growth inhibition above about 70%; inactive = the rest.

Key:
[1] = NCI Yeast Anticancer Drug Screen. Data for the rad50 strain (AID 155);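 note: 0% = growth of vehicle-only cultures of the same strain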; conditions: S. cerevisiae rad50 strain growth inhibition; at 50.0 µM; active compounds read high
Outline: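 Compounds were tested on a yeast strain with an engineered DNA damage repair alteration; the reported value is growth inhibition normalised to vehicle treatment.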

[2] = NCI Yeast Anticancer Drug Screen. Data for the mec2-1 strain (AID 157); conditions: S. cerevisiae mec2-1 strain, at 50.0 µM, active compounds read high
Outline: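 Yeast mec2-1 mutant treated with compound. Readout: growth inhibition vs vehicle controls.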

[3] = NCI Yeast Anticancer Drug Screen. Data for the sgs1 mgt1 strain (AID 161);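 note: 0% = growth of cultures given vehicle only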; conditions: S. cerevisiae sgs1 mgt1 strain, at 50.0 µM, active compounds read high
Outline: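 Test agents were incubated with a DNA-repair-mutant yeast strain. Growth was then read and compared against vehicle-treated controls.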

[4] = NCI Yeast Anticancer Drug Screen. Data for the cln2 rad14 strain (AID 165);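 note: 0% = growth equal to vehicle treated cultures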; conditions: S. cerevisiae cln2 rad14 strain, at 50.0 µM, active compounds read high
Outline: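 cln2 rad14 yeast strain; compound exposure; growth inhibition read vs vehicle controls.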

[5] = NCI Yeast Anticancer Drug Screen. Data for the bub3 strain (AID 167); conditions: S. cerevisiae bub3 mutant strain, at 50.0 µM, active compounds read high
Outline: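 Growth of a checkpoint-deficient yeast mutant is measured after compound exposure. Values represent inhibition relative to vehicle.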

[6] = NCI Yeast Anticancer Drug Screen. Data for the mlh1 rad18 strain (AID 175); conditions: S. cerevisiae mlh1 rad18 strain growth inhibition; at 50.0 µM; active compounds read high
Outline: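 Yeast w/ defined DNA-repair lesions; compound exposure; growth vs vehicle controls → % inhibition.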

Measured: growth inhibition

CC(=O)CC(=O)CCCCC(=O)O
inactive: [1] -0.15% | [2] -11.1% | [3] -6.55% | [4] -22.6% | [5] -5.6% | [6] 4.8%

Cc1ccc(CNC(=S)Nc2ccc(F)cc2)c(C)c1
inactive: [1] -7.6% | [2] 30.1% | [3] 30.4% | [4] -24.7% | [5] 46.1% | [6] 27.4%

O=[N+]([O-])c1ccc(Sc2c3ccccc3nc3cc(Cl)ccc23)cc1
inactive: [1] -32.2% | [2] -18.3% | [3] -18.5% | [4] 9.3% | [5] -20.3% | [6] -28.9%

NCc1ccc(Cl)cc1
inactive: [1] 8.65% | [2] -2.65% | [3] 11.4% | [4] 25.8% | [5] -2.2% | [6] 14.2%

O=c1[nH]c2ccc([N+](=O)[O-])cc2nc1/C=C(\O)c1ccccc1
inactive: [1] -9.85% | [2] 14.3% | [3] -24.4% | [4] -31.1% | [5] 3.75% | [6] -46.5%

CCOC(=O)N[C@@H]1C(CC(=O)OC)O[C@H]2OC(C)(C)O[C@H]21 (stereo partly specified)
inactive: [1] 18.1% | [2] -7.2% | [3] 10.4% | [4] 7.4% | [5] -9.55% | [6] 6.25%

CCOC(=O)C1=C(C(=O)c2ccccc2)C(c2ccc([N+](=O)[O-])cc2)C(C(=O)c2ccccc2)=C(C(=O)OCC)N1
inactive: [1] -6.5% | [2] 1.6% | [3] -4% | [4] 14.2% | [5] -10.9% | [6] 7.5%

O=C(N/N=C\c1c[nH]c2ccccc12)N/N=C/c1c[nH]c2ccccc12
inactive: [1] -4.05% | [2] -21.4% | [3] -7.25% | [4] -11.2% | [5] -3.45% | [6] -37.9%

NCC(=O)NCC(=O)NCC(=O)NCC(=O)NCC(=O)NCC(=O)O
inactive: [1] 26.1% | [2] 16.4% | [3] 0.4% | [4] -38.6% | [5] -3.5% | [6] -3.65%

COc1ccccc1NC(=O)C(CC(C(=O)Nc1ccccc1OC)/C(C)=N/NC(=O)c1ccccc1O)/C(C)=N/NC(=O)c1ccccc1O (stereo unspecified)
inactive: [1] -27.8% | [2] -14.2% | [3] -28.2% | [4] 21.9% | [5] -3.55% | [6] -9.1%

CC(=O)[C@H]1CC[C@H]2[C@@H]3CC[C@H]4C[C@@H](OC(c5ccccc5)(c5ccccc5)c5ccccc5)CC[C@]4(C)[C@H]3CC[C@]12C
inactive: [1] -3.55% | [2] 11.8% | [3] 0.95% | [4] -3.95% | [5] -5.5% | [6] -17.6%

NCC(O)CN
inactive: [1] -13.8% | [2] -0.75% | [3] -2.75% | [4] -8.2% | [5] -0.55% | [6] 1.45%

COc1ccc(C2(C(OC)OC)NC(=O)N(Cc3ccccc3)C2=O)cc1 (stereo unspecified)
inactive: [1] 2.7% | [2] -10.6% | [3] -4.5% | [4] -49.4% | [5] -11.8% | [6] -10.3%

CCOC(=O)CCc1ccc(NC(=O)/C=C/c2ccc([N+](=O)[O-])o2)cc1
inactive: [1] 55% | [2] 29.1% | [3] 56.3% | [4] 53.8% | [5] 34.8% | [6] 36.7%

c1ccc2c(c1)ncc1cccn12
inactive: [1] 5.15% | [2] -10.9% | [3] 0.65% | [4] 3.45% | [5] 7.7% | [6] 1.25%

O=C(O)CC(=O)c1ccccc1
inactive: [1] -27.8% | [2] 4.85% | [3] -10.4% | [4] 14.2% | [5] 4.35% | [6] -15.8%

ON(CCc1ccncc1)Cc1ccccc1
inactive: [1] 1.6% | [2] -31.1% | [3] -20.1% | [4] 2.95% | [5] -56.3% | [6] 15.5%

O=P(Nc1ccc(Cl)c(Cl)c1)(N1CCCCC1)N1CCCCC1
inactive: [1] 3.5% | [2] -47.8% | [3] -12.4% | [4] -12.8% | [5] 2.45% | [6] 14.7%

Cc1cccc(C(N)=O)c1
inactive: [1] 22.6% | [2] 6.7% | [3] 3.3% | [4] -4.75% | [5] 8.95% | [6] 32.9%

CCCCCCCCCC(=O)Oc1cccc2onc(C)c12
inactive: [1] -21.2% | [2] -43.5% | [3] -20.2% | [4] -7.8% | [5] -13.5% | [6] -10.8%

CCOc1ncc(C(O)c2ccc(F)cc2)c(OCC)n1 (stereo unspecified)
inactive: [1] 17.1% | [2] -3.95% | [3] 1.15% | [4] -52.4% | [5] 11.4% | [6] 0.3%

C/C(=N\NC(=O)CC(=O)Nc1ccccc1Cl)c1cc2cc(N=Nc3ccccc3Cl)ccc2oc1=O
inactive: [1] -17.1% | [2] 0.7% | [3] 13.9% | [4] 4.4% | [5] -4.05% | [6] -13.6%

COC(=O)CCC(=O)CC(=O)C(=O)Nc1c(Cl)cc([N+](=O)[O-])cc1Cl
inactive: [1] 11.4% | [2] -17.1% | [3] 0.5% | [4] 24.1% | [5] -4.5% | [6] 3.8%

CC(C)OC(=O)Oc1ccccc1Cl
inactive: [1] -18.5% | [2] -21.1% | [3] -13.6% | [4] -6.9% | [5] -3.35% | [6] -22.4%

CC(COc1ccc(Cl)cc1)OS(=O)(=O)CCCl (stereo unspecified)
inactive: [1] 14.3% | [2] 13% | [3] -16.1% | [4] -16.1% | [5] -1.1% | [6] -4.65%

Cc1csc(NNC(N)=O)n1
inactive: [1] 1.65% | [2] -8.05% | [3] -63.5% | [4] -14% | [5] -42.9% | [6] -27.4%

CCCNc1nc(C)nc2[nH]cc(C)c12
inactive: [1] 7.35% | [2] -5.1% | [3] -3.15% | [4] -31.1% | [5] -7.7% | [6] -7.65%

O=C(O)c1ccccc1NC(C(=O)O)c1ccccc1 (stereo unspecified)
inactive: [1] -13.1% | [2] -4.25% | [3] -27.4% | [4] 9.1% | [5] -18.9% | [6] -11.7%

CCCC(O)CNCc1ccc2ncccc2c1 (stereo unspecified)
inactive: [1] -20.4% | [2] -4.2% | [3] 2.1% | [4] -66.8% | [5] -4.35% | [6] -23.4%

O=C1C=C(Nc2ccc(Br)cc2)c2ccccc2C1=O
inactive: [1] 36.3% | [2] -1.95% | [3] 11.6% | [4] 7.75% | [5] -1.45% | [6] -2.05%

CC(=O)/C(=C/n1c(=S)sc2ccccc21)C(=O)Nc1ccc([N+](=O)[O-])cc1
inactive: [1] 6.4% | [2] 4.55% | [3] -2.45% | [4] -15.8% | [5] -19.8% | [6] -8.7%

C=CCC(OC(=O)CC)c1ccc2c(c1)OCO2 (stereo unspecified)
inactive: [1] 7.3% | [2] -11.6% | [3] 5% | [4] 4.05% | [5] 9.3% | [6] -11.9%

Cc1ccc(S(=O)(=O)N2CCN(S(=O)(=O)c3ccc(C)cc3)CCN(S(=O)(=O)c3ccc(C)cc3)Cc3cc(Br)c(Br)cc3CN(S(=O)(=O)c3ccc(C)cc3)CC2)cc1
inactive: [1] -24.1% | [2] -6.05% | [3] -23.3% | [4] 17.6% | [5] -3.1% | [6] -10.3%

CCn1c(C)cc(=NC(=O)c2ccccc2O)n1-c1ccccc1
inactive: [1] 4.45% | [2] 9.8% | [3] 25.6% | [4] 11.5% | [5] 21% | [6] 16.7%

N#CC1(Nc2ccc(Cl)cc2)CCCC1
inactive: [1] 5.6% | [2] 2.4% | [3] -6.5% | [4] -15.6% | [5] 13.8% | [6] 3.1%

Cc1cccc(C)c1NN
inactive: [1] 23.2% | [2] -4.15% | [3] 11.8% | [4] -12.7% | [5] -11.5% | [6] 24.2%

C1=C(c2ccccc2)CC(c2ccc(-c3ccccc3)cc2)=C1
inactive: [1] 6.9% | [2] 1.15% | [3] 1.55% | [4] -27.6% | [5] -10.2% | [6] 16.4%

Oc1c(Cl)cc(Cl)cc1/C=N/c1nc(-c2ccc(Cl)cc2)cs1
inactive: [1] 52.1% | [2] 26.1% | [3] 61.3% | [4] 28.1% | [5] 38.8% | [6] 35%

CCCCNC[C@@H](O)[C@H](O)COS(C)(=O)=O
inactive: [1] 0.4% | [2] -11.7% | [3] -8.65% | [4] -24.1% | [5] -13.7% | [6] -7.05%

Cc1nnc(CC#N)n1NC(=O)CC#N
inactive: [1] 3.95% | [2] -3.15% | [3] -2.7% | [4] -18% | [5] 8.65% | [6] 9.95%

CCOC(=O)C(NC(=O)c1ccccc1)(N1CCOCC1)C(F)(F)F (stereo unspecified)
inactive: [1] 25.3% | [2] -20.1% | [3] 8.05% | [4] 15.8% | [5] -3.45% | [6] -44.9%
